TGFb inhibitor: inhibitors of TGF-b signaling; HepG2 CAGA-GFP TGF-b/SMAD3 reporter, GFP fluorescence, 18 h; TGF-beta stimulated, 500 pg/mL final; Potency, µM (highest dose often 46.1 µM), for inactives: at the highest dose activity, negative = inhibition, actives largely listed as inhibitors; 410,000 compounds, 1.2% hits; further: potency means the concentration at half of the fitted maximal effect; on the % scale 0 is the no-effect control and ±100 the full control effect; nearly all actives have a fitted effect of over 65% in size
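Cell-based qHTS in HEPG2 carrying a CAGA-GFP Smad reporter; compounds added before 500 pg/mL final TGF-beta, 18 h incubation at 37 degrees C, GFP fluorescence quantified per cell by imaging cytometry.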
DT40 TDP1 CPT: growth inhibition of DT40 Tdp1-/-;hTDP1 cells with camptothecin (screen for TDP1 inhibitors) | chicken DT40 Tdp1-/-;hTDP1 cells + 20 nM CPT, ATP luminescence, 48 h | Potency, µM (highest dose often 46.2 µM), for the others: at the highest dose activity change, negative = growth inhibition, hits mostly inhibitors | 420,000 compounds, 12% hits; further: potency means the concentration at half of the fitted maximal effect; on the % scale 0 is the no-effect control and ±100 the full control effect; nearly all actives have a fitted effect of over 55% in size
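Chicken DT40 Tdp1-/- cells stably complemented with human TDP1 were seeded at 400 cells/well in medium containing 20 nM camptothecin, exposed to pin-transferred compounds, and grown at 37 °C for at least 48 hr. Viability was read as ATP luminescence.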
HepG2 viability: counter-screen for TGF-b inhibitors: cytotoxicity in HepG2 cells; 410,000 compounds, 0.76% hits; Potency, µM (top dose mostly 46.1 µM), for inactives: top-dose activity change, negative = cytotoxicity, usual class: cytotoxic; AID 588856; HepG2 CAGA-GFP viability, ATP luminescence, 18 h; further: potency means the concentration at half of the fitted maximal effect
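HepG2 CAGA-GFP cells (1000/well, DMEM with 1% FBS) received compound, then TGF-beta at 500 pg/mL final, and were incubated 18 hours at 37 degrees C. Viability was read by CellTiter-Glo luminescence. Media-only wells were set as complete cell-killing and DMSO as no toxicity.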
TDP1 cell noCPT: qHTS for Inhibitors of human tyrosyl-DNA phosphodiesterase 1 (TDP1): qHTS in cells in absence of CPT; DT40 Tdp1-/- hTDP1 cells, no CPT, ATP luminescence, 48 h; Potency, µM (titrated, usually from 46.2 µM), for inactives: top-dose activity change, negative = growth inhibition, hits mostly inhibitors; 420,000 compounds, 15% hits; AID 686978, 2013; further: potency means the concentration at half of the fitted maximal effect; on the % scale 0 is the no-effect control and ±100 the full control effect; nearly all actives have a fitted effect of over 55% in size
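Camptothecin absent (DMSO only). Human TDP1-complemented DT40 knockout cells, 400 cells/well, 37 °C for minimum 48 hr; ATP measured via CellTiter-Glo, 30 min dark incubation, luminescence.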
TDP1 inh: inhibitors of human tyrosyl-DNA phosphodiesterase TDP1. Q9NUW8. recombinant TDP1, AlphaScreen DNA substrate cleavage. Potency, µM (top dose mostly 130 µM), without a hit: top-dose activity change, negative = inhibition, usual class: inhibitors. 350,000 compounds, 0.28% hits. AID 485290; further: potency means the concentration at half of the fitted maximal effect; on the % scale 0 is the no-effect control and ±100 the full control effect; nearly all actives have a fitted effect of over 40% in size
Target sequence (Q9NUW8 whole entry, looked up): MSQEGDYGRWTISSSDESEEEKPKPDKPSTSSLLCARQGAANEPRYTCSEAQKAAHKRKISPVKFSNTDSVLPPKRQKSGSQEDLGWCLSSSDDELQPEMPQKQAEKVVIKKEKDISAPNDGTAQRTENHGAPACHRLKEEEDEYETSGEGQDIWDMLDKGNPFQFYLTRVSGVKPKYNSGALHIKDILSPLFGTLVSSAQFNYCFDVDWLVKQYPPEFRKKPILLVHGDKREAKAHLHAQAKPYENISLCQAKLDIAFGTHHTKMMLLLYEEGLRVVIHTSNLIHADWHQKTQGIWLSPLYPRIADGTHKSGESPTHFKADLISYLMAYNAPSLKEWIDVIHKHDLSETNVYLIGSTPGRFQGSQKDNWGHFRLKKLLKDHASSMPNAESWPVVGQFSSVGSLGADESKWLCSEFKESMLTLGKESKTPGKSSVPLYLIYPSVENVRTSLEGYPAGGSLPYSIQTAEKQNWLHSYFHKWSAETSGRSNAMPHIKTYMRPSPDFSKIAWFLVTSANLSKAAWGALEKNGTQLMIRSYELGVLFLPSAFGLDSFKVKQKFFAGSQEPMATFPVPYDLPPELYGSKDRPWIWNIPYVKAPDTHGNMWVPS
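AlphaScreen read-out: signal falls as enzyme removes the 3' tyrosine-FITC from a 5'-biotinylated DNA oligo (15 nM, 5 min, RT). Enzyme was E. coli-made recombinant Tdp1 at 1 nM, exposed to compound for 15 min beforehand; beads 10 ug/ml, 10 min.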
IL1B secr inh: blocks inflammasome-driven IL-1 beta release; THP-1 LPS/ATP IL-1B secretion, AlphaLISA, 16 h; stronger effect = lower value; activity change, % at 57.5 µM; 360,000 compounds, 4.7% hits; AID 743279; in the data active means activity change below about -50%; inconclusive means mostly about -30% to -49%; further: on the % scale 0 is the no-effect control and ±100 the full control effect
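Secreted IL-1B measured by AlphaLISA bead assay after 16 h compound exposure of THP-1 cells; compounds (final up to 57.5 uM) added 1 h before LPS (250 ng/mL) and ATP (1.25 mM) stimulation; lower signal means less secretion.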
* hit, by the source's call; [ ] = remark or other dose. Sampled rows, rich in hits. Any-hit rate of the full collection: about 18%. Unless noted, the call rests on the fitted dose curve; in most records, active means well fitted curve in the direction sought with a large enough effect; inconclusive means small, poorly fitted or top-dose-only effect, or another doubt; inactive means no such curve, though single readings can be large; an effect the other way counts as inactive or inconclusive.

For Cc1noc(C)c1C(=O)OCC(=O)Nc1ccc(S(N)(=O)=O)cc1 the results were TGFb inhibitor 1.7%, DT40 TDP1 CPT -1.4%, HepG2 viability 4.6%, TDP1 cell noCPT 4.4%, TDP1 inh -8.0% and IL1B secr inh 0.0.
`CCCS(=O)(=O)NC(=O)C1(C)CCN(C(=O)c2cncc(Br)c2)C1` (configuration not stated) gave TGFb inhibitor 13.9%, DT40 TDP1 CPT 6.1%, HepG2 viability -4.3%, TDP1 cell noCPT -5.6% and IL1B secr inh 10.4.
For Cc1ccc(-n2nc(C)c3nc(CCC(=O)Nc4cccc(F)c4)c(=O)n(C)c32)cc1 the results were TGFb inhibitor -3.8%, DT40 TDP1 CPT -13.8%, HepG2 viability -0.9%, TDP1 cell noCPT -6.0% and TDP1 inh 6.2%.
For CCOc1ccc(Cl)cc1-c1cc(C(=O)NCCOC)[nH]n1 the results were TGFb inhibitor 21.3%, DT40 TDP1 CPT inconclusive, HepG2 viability -9.1%, TDP1 cell noCPT inconclusive and IL1B secr inh -16.1.
For CC1=C(C(=O)N2CCCCCC2)CC(CC(=O)NC2CCCCC2)C(=O)N1Cc1ccc(C(C)(C)C)cc1 (configuration not stated) the results were TGFb inhibitor inconclusive, DT40 TDP1 CPT 14.6µM*, HepG2 viability -33.1%, TDP1 cell noCPT 20.6µM* and IL1B secr inh -73.0*.
Cc1nc(C(F)(F)F)ccc1C(=O)Nc1ccccc1N1CCOCC1 was read as TGFb inhibitor 2.3%, DT40 TDP1 CPT -18.8%, HepG2 viability 1.4%, TDP1 cell noCPT -2.6%, TDP1 inh 0.2% and IL1B secr inh -7.2.
Screening COc1ccc(C(=O)NCc2ccc3c(c2)CCO3)cc1 returned TGFb inhibitor -24.7%, DT40 TDP1 CPT -2.8%, HepG2 viability -33.2%, TDP1 cell noCPT -12.8%, TDP1 inh 6.2% and IL1B secr inh 0.0.
For CCOC(=O)Cn1c(=NC(=O)C2COc3ccccc3O2)sc2cc(S(N)(=O)=O)ccc21 (configuration not stated) the results were TGFb inhibitor -7.6%, DT40 TDP1 CPT inconclusive, HepG2 viability -1.8%, TDP1 cell noCPT 20.6µM*, TDP1 inh 7.9% and IL1B secr inh -12.8.
Screening CC1(C(=O)Nc2ccc(Cl)c(Cl)c2)CCN1C(=O)CC1CCCC1 (configuration not stated) returned TGFb inhibitor -17.6%, DT40 TDP1 CPT 25.9µM*, HepG2 viability -16.7%, TDP1 cell noCPT inconclusive and IL1B secr inh -6.7.
For N#Cc1c(SCC(=O)Nc2nncs2)sc2c(O)cc(=O)[nH]c12 the results were TGFb inhibitor -0.8%, DT40 TDP1 CPT -1.6%, HepG2 viability -4.3%, TDP1 cell noCPT -19.8% and IL1B secr inh 41.8.
For CCC(=O)N1CCCN(S(=O)(=O)c2ccc(C)cc2)C1c1ccc(OC)cc1 (configuration not stated) the results were TGFb inhibitor -15.0%, DT40 TDP1 CPT -8.9%, HepG2 viability 4.0%, TDP1 cell noCPT 14.6µM* and IL1B secr inh 15.8.
`Cc1cccn2cc(CCNC(=O)Cc3cccs3)nc12` gave TGFb inhibitor 19.2%, DT40 TDP1 CPT 6.2%, HepG2 viability 1.1%, TDP1 cell noCPT 0.7%, TDP1 inh 7.0% and IL1B secr inh -73.9*.
O=C(Nc1c2c(nn1-c1ccc(F)cc1)CS(=O)C2)c1ccc(Br)o1 (configuration not stated) was read as TGFb inhibitor -2.5%, DT40 TDP1 CPT 0.7%, HepG2 viability 16.4%, TDP1 cell noCPT 3.9%, TDP1 inh -1.6% and IL1B secr inh 5.9.
For CC[N+](C)(C)c1ccc(/C=C/c2ccncc2)cc1 the results were TGFb inhibitor 34.7%, DT40 TDP1 CPT 0.708µM*, HepG2 viability -15.9% and TDP1 cell noCPT 0.631µM*.
For COC(=O)CNc1nc(Cl)nc(Nc2ccc(Cl)cc2)n1 the results were TGFb inhibitor -0.3%, DT40 TDP1 CPT 16.9%, HepG2 viability 1.9%, TDP1 cell noCPT -1.1%, TDP1 inh 1.2% and IL1B secr inh -14.2.
Screening N#CCSC1=Nc2ccccc2C2=NC(CCC(=O)N3CCN(c4ccccc4)CC3)C(=O)N12 (configuration not stated) returned TGFb inhibitor -7.6%, DT40 TDP1 CPT -9.4%, HepG2 viability -0.1%, TDP1 cell noCPT -26.1%, TDP1 inh 5.1% and IL1B secr inh -14.7.
For COC(=O)c1cc(Nc2nc3ccccc3nc2NS(=O)(=O)c2ccc(C)cc2)ccc1Cl the results were TGFb inhibitor 112.0%, DT40 TDP1 CPT 18.4µM*, HepG2 viability -25.2%, TDP1 cell noCPT 6.51µM* and TDP1 inh 1.3%.
`Cc1nn2c(nc(N3CCOCC3)c3ccccc32)c1C=C(C#N)C#N` gave TGFb inhibitor 0.6%, DT40 TDP1 CPT -6.2%, HepG2 viability 4.1%, TDP1 cell noCPT -28.5%, TDP1 inh 3.2% and IL1B secr inh -0.3.
COc1ccc(OCCCC(=O)Nc2cc(S(=O)(=O)N3CCCCC3)ccc2C)cc1 was read as TGFb inhibitor -8.8%, DT40 TDP1 CPT 20.6µM*, HepG2 viability -2.6%, TDP1 cell noCPT inconclusive, TDP1 inh -0.1%[56.1 µM] and IL1B secr inh -7.1.
Screening COc1ccc(-n2c(C)c(C(C)=O)c3cc(OC(=O)c4ccc(C)cc4)ccc32)cc1 returned TGFb inhibitor inconclusive, DT40 TDP1 CPT inconclusive, HepG2 viability -12.7%, TDP1 cell noCPT 23.1µM* and TDP1 inh 4.0%[12.3 µM].
For CC(C)(CNC(=O)c1cnn(-c2nccc(-c3ccccc3F)n2)c1C1CC1)N1CCOCC1 the results were DT40 TDP1 CPT -13.6%[9.04 µM] and TDP1 cell noCPT inconclusive.
`Cc1ccc(S(=O)(=O)N2C[C@@H]3[C@H]4CC[C@H](C4)[C@@H]3[C@@H](C)[C@@H]2c2cn(Cc3ccccc3)c3ncccc23)cc1` gave TGFb inhibitor -25.2%, DT40 TDP1 CPT 23.1µM*, HepG2 viability -17.5%, TDP1 cell noCPT 20.6µM*, TDP1 inh 0.1%[56.1 µM] and IL1B secr inh -17.8.
COc1ccc(C2c3cc(OC)c(OC)cc3CCN2C(=O)c2ccccc2Br)cc1OC (configuration not stated) was read as TGFb inhibitor -23.7%, DT40 TDP1 CPT -10.8%, HepG2 viability -49.1%, TDP1 cell noCPT inconclusive, TDP1 inh 5.8% and IL1B secr inh inconclusive.
`COc1cc(-c2c(OC)cccc2OC)cc2c1OCCN(Cc1cn[nH]c1-c1ccc(Cl)cc1)C2` gave DT40 TDP1 CPT -2.1% and TDP1 cell noCPT -24.5%.
Screening COc1ccc(OC)c(C2N=C(N)Nc3nc4ccccc4n32)c1 (configuration not stated) returned TGFb inhibitor -20.5%, DT40 TDP1 CPT -3.5%, HepG2 viability -10.2%, TDP1 cell noCPT 7.4% and TDP1 inh 3.2%.

Screening data (PubChem BioAssay)
